This is part of a sample that, as a whole, favours compounds with a hit. Of some 83,000 tested, about 20% had one in any assay.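 Each cell line was grown in a 96-well plate and treated with one concentration of compound for 48 hours. Values below 10 were considered active.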 The source made the active and inactive calls.
These compounds were tested on OVCAR-4 ovarian (assay: NCI-60 one-dose screen, 48 h (100 = growth as untreated, 0 = no growth, -100 = all killed)). Conditions: 10 µM unless noted.

Structure (SMILES) | growth
COc1ccc2c(c1)CC[C@@H]1[C@@H]2CC[C@]2(C)[C@@H](O)C(=O)C[C@@H]12 | 107% (inactive)
C[C@@H]1CN(c2nc3c(cc2F)c(=O)c(C(=O)O)cn3C(C)(C)C)C[C@H](C)N1 | 104% (inactive)
NS(=O)(=O)c1ccc(-n2ncc3c(NC4CCCCC4)ncnc32)cc1 | 97.9% (inactive)
CCOC(=O)C1=CCC(n2cc(C)c(=O)[nH]c2=O)O1 (stereo not given) | 105% (inactive)
O=CNc1ccc2c(c1)Cc1cc([N+](=O)[O-])ccc1-2 | 74.5% (inactive)
CC(=O)[C@H]1CC[C@H]2[C@@H]3C[C@H](C)C4=CC(=O)CC[C@]4(C)[C@H]3C(=O)C[C@]12C | 102% (inactive)
Cc1ccc2nc(SCC(=O)Nc3ccc(-c4nc5ccccc5s4)c(Cl)c3)[nH]c2c1 | 112% (inactive)
Cc1ccc(C(=O)Cc2ccccc2)c(O)c1 | 107% (inactive)
ICCC(c1ccccc1)(c1ccccc1)c1ccccc1 | 50.8% (inactive)
c1ccc(CN=C(NCc2ccccc2)NCc2ccccc2)cc1 | 30.2% (inactive)
Oc1ccc(/C=N/Nc2nc3ccccc3s2)c(O)c1 | 21.5% (inactive)
O=C(CC(C(=O)c1ccccc1)N1CCN(Cc2ccccc2)CC1)c1ccccc1 (stereo not given) | 86.5% (inactive)
CC(NC(N)=S)c1ccccc1 (stereo not given) | 106% (inactive)
C[C@]12CCC(=O)C=C1CC[C@H]1[C@@H]3C[C@@H](O)[C@](O)(C(=O)CO)[C@@]3(C)C[C@H](O)[C@@]12F | 95.7% (inactive)
O=C(Nc1ccc2c(c1)C(=O)c1ccccc1-2)c1ccccc1 | 15.9% (inactive)
